The test system of assay [1] is Human papillomavirus type 1a protein E7 (residues 44-93). Nature of the assay: small molecules binding HPV E7 44-93 – biochemical, small-molecule microarray, residues 44-93, 635 nm fluorescence, primary screen (AID 1108).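 Also: E7 fragment applied at 1 µg/mL in TBST for 1 h at 4 C; score combines spot fluorescence with its signal to noise ratio.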 The settings on record: fluorescence 635 nm, higher = more signal.
Assay [2] is described as follows: hepatitis C replication reporter changes, two-sided – Huh7 cells, luciferase reporter, HCV replication inhibitor project, primary screen (AID 1109).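 Also: huh7 hepatoma cells harbouring a luciferase neomycin HCV replicon reporter; luciferase luminescence as measure of HCV replicon replication; test concentration not given here.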 The settings on record: Huh7 HCV replicon luciferase reporter, 48 h; higher = more signal. Background: A reporter such as luciferase makes a cellular process visible.
For assay [3], the target named is Left-right determination factor 2 (Homo sapiens) (UniProt O00292). Kind of assay: small molecules binding LEFTY2 protein – biochemical, small-molecule microarray, 635 nm fluorescence scan, primary screen (AID 1110). The conditions noted are these: higher = more signal.
Assay [4] addresses Calmodulin-1 (Homo sapiens) (UniProt P0DP23). Nature of the assay: small molecules binding calmodulin-1 with EGTA – biochemical, small-molecule microarray, Cy5-labelled CALM1, profiling panel (AID 1111).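 Also: labelled calmodulin applied in Tris saline Tween buffer holding calcium plus EGTA and DTT.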 The settings on record: Cy5-CALM1 binding fluorescence, higher = more signal.
For assay [5] the target is unchanged. Kind of assay: small molecules binding Ca-loaded calmodulin-1 – biochemical, small-molecule microarray, Cy5-labelled CALM1, plus calcium, artefact control for SMM control-protein annotation, profiling panel (AID 1112).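 Also: score merges spot fluorescence with signal to noise from triplicate slides.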 The conditions noted are these: Cy5-CALM1 binding fluorescence, higher = more signal.
The nature of assay [6]: probe aWnt5a binding to arrayed compounds – biochemical, biotinylated probe, 635/667 nm fluorescence, primary screen (AID 1113).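 Also: score merges 667 nm fluorescence intensity with signal-to-noise per printed feature.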 The conditions noted are these: small-molecule microarray, higher = more signal.
Assay [7] in a line: probe aShh binding to arrayed compounds – biochemical, biotinylated probe, 635/667 nm fluorescence, primary screen (AID 1114).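 Also: probe is biotin-labelled aShh protein from a stem cell growth factor screen; measures binding of labelled protein to compounds printed on the slide; score merges feature fluorescence at 667 nm with signal-to-noise.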 The conditions noted are these: small-molecule microarray, higher = more signal.
Assay [8] is described as follows: probe aNog binding to arrayed compounds – biochemical, biotinylated probe, 635/667 nm fluorescence, primary screen (AID 1115).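 Also: probe is biotinylated aNog protein used at 0.15 µg/mL for 1 h at 4 C; z-score combines 667 nm fluorescence of each spot with its signal to noise.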 The conditions noted are these: small-molecule microarray, higher = more signal.
In assay [9] the target is Torsin-1A-interacting protein 1 (Homo sapiens) (UniProt Q5JTV8). Kind of assay: compound microarray binding of lysate hLAP1 – cell lysate, small-molecule microarray, COS7 lysate, 635/667 nm fluorescence, primary screen (AID 1116). The conditions noted are these: 635 nm fluorescence, higher = more signal.
Assay [10] deals with Alpha-bungarotoxin (Bungarus multicinctus) (UniProt P60615). Kind of assay: compounds binding labelled alpha-BTX control protein – biochemical, small-molecule microarray, Alexa647 label, 635/667 nm fluorescence, artefact control for SMM control protein annotation, profiling panel (AID 1117). The conditions noted are these: alpha-BTX-A647 binding fluorescence, higher = more signal.

Another assay concerns the target Albumin (Bos taurus) (UniProt P02769). Nature of the assay: compounds binding labelled BSA control protein – biochemical, small-molecule microarray, Alexa647 label, 635/667 nm fluorescence, artefact control for SMM control protein annotation, profiling panel (AID 1118).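 Also: score merges 667 nm emission intensity and signal-to-noise per printed compound spot.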 The settings on record: BSA-A647 binding, fluorescence 635 nm, higher = more signal.
A short description of assay [11]: probe aXIP binding to arrayed compounds – biochemical, NeuroSMM set, 635/667 nm fluorescence, primary screen (AID 1119).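 Also: probe is the protein aXip251-270 applied at 1 µg/mL to compound-printed slides; binding of probe to printed compounds measured as 667 nm fluorescence plus signal to noise.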 The settings on record: small-molecule microarray, higher = more signal, called active from +8 up or from −8 down.
Assay [12] in a line: probe aNOTCH3 binding on compound microarray – biochemical, small-molecule microarray, 635/667 nm fluorescence, primary screen (AID 1120).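 Also: probe is a biotin-tagged antibody raised against NOTCH3 rather than NOTCH3 protein; score merges spot fluorescence near 667 nm with spot signal to noise.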 The conditions noted are these: higher = more signal.
Assay [13] can be described thus: probe aNOTCH2 binding on compound microarray – biochemical, small-molecule microarray, 635/667 nm fluorescence, primary screen (AID 1121).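 Also: score merges feature fluorescence read at 667 nm with its signal to noise.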 The conditions noted are these: higher = more signal.
Assay [14] concerns the target Carbonic anhydrase 2 (Homo sapiens) (UniProt P00918). Kind of assay: compounds binding carbonic anhydrase 2 – biochemical, small-molecule microarray, Alexa647-labelled CAII, profiling panel (AID 1122). The settings on record: CAII-A647 binding fluorescence, higher = more signal.
Assay [15] is described as follows: COS7 lysate on small-molecule microarray, probe aHis, 635 nm (AID 1123).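 Also: z-score combines 667nm fluorescence intensity with signal-to-noise per printed compound spot.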 The settings on record: COS7 cell lysate, fluorescence, higher = more signal.
The nature of assay [16]: probe aLAP1 signal on lysate-treated microarray – cell lysate, small-molecule microarray, COS7 lysate, primary screen (AID 1124).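 Also: lysate comes from COS7 cells expressing LAP1 and is applied at 0.3 µg/mL; score merges spot fluorescence near 667 nm with signal-to-noise over triplicate slides.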 The conditions noted are these: probe aLAP1, fluorescence, higher = more signal.
The subject of another assay is Sam68 (KHDRBS1). Nature of the assay: compounds binding KHDRBS1 protein – biochemical, small-molecule microarray, 635 nm fluorescence, primary screen (AID 1125).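 Also: score merges 667 nm channel intensity with signal to noise over triplicate slides.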 The settings on record: higher = more signal.
The subject of assay [17] is Chordin-like protein 2 (CHRDL2). Kind of assay: compounds binding chordin-like 2 – biochemical, small-molecule microarray, 635 nm fluorescence, primary screen (AID 1126).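 Also: printed compound slides probed with Chrdl2 protein at 4 µg/mL for 1 h at 4 C; score merges 667 nm emission intensity with signal to noise over three replicate slides.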 The conditions noted are these: fluorescence 635 nm, higher = more signal.
Assay [18] concerns the target Concanavalin-A (Canavalia ensiformis) (UniProt P02866). Nature of the assay: compounds binding concanavalin A lectin – biochemical, small-molecule microarray, Alexa647 label, 635 nm, artefact control for SMM control protein annotation, primary screen (AID 1127).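 Also: z combines 667 nm emission intensity with signal-to-noise across three replicate slides.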 The conditions noted are these: ConA-A647 binding fluorescence, higher = more signal.

SMILES strings stand for the structures. Calls of active or inactive are those of the source.

Chain of Left-right determination factor 2 (Homo sapiens) (O00292 whole entry, looked up): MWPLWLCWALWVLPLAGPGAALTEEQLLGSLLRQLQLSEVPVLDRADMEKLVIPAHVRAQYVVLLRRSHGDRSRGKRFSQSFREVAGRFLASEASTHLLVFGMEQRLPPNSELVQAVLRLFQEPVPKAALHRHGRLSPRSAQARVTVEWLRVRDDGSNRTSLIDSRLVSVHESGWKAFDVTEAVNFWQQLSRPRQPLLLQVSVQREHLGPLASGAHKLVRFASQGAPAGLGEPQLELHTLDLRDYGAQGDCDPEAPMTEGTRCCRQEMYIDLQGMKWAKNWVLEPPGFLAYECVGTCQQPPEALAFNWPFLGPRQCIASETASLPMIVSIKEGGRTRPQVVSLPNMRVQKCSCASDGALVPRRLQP
Chain of Alpha-bungarotoxin (Bungarus multicinctus) (P60615 whole entry, looked up): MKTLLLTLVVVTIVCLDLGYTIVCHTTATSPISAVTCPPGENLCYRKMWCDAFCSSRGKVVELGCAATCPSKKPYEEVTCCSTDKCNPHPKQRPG
Chain of Concanavalin-A (Canavalia ensiformis) (P02866 whole entry, looked up): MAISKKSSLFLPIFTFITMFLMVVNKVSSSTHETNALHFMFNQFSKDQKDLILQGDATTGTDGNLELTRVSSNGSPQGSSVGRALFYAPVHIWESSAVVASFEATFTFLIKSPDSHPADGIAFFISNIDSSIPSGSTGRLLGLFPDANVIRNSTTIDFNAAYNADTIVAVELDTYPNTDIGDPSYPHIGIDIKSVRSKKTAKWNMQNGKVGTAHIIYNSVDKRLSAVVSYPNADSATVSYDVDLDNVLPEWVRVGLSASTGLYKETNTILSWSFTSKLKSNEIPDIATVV
Chain of Albumin (Bos taurus) (P02769 whole entry, looked up): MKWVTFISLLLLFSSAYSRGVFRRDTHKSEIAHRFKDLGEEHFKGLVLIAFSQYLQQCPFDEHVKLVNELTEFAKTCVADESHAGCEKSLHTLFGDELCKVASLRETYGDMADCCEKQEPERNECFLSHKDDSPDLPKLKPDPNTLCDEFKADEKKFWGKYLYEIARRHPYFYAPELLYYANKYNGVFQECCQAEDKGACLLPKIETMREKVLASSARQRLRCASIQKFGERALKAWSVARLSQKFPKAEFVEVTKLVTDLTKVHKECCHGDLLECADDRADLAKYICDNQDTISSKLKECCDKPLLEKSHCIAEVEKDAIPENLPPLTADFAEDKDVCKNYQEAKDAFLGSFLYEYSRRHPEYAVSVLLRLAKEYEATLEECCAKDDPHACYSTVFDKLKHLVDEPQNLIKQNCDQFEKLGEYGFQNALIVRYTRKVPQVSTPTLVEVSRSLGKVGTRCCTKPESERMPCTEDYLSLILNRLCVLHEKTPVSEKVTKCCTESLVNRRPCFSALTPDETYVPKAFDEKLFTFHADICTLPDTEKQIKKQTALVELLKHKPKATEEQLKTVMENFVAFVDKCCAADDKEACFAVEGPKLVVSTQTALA
Chain of Torsin-1A-interacting protein 1 (Homo sapiens) (Q5JTV8 whole entry, looked up): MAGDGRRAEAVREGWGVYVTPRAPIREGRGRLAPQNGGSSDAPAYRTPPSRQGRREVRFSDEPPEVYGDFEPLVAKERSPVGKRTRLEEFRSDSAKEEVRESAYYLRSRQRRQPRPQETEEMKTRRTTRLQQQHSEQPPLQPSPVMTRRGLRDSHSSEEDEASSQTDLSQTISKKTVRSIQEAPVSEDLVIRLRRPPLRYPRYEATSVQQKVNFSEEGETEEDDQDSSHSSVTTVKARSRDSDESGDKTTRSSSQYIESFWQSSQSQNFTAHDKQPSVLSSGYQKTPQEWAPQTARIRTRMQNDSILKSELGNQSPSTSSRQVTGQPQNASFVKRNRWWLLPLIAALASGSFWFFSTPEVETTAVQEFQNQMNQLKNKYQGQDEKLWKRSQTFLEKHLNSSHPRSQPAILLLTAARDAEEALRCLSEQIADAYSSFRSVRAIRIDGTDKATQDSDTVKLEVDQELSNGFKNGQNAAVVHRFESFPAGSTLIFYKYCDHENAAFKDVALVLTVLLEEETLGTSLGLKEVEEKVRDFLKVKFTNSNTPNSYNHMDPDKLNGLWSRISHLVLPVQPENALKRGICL

On to `C=C(CCCC)/C(=C/C[C@@H](OC(C)=O)c1ccc(CO)o1)c1cc(C(=O)OC)ccc1OC`, for which the composite z-score in assay [1] was 1.45; in assay [3], 0.26; in [4] it was 0.723; in assay [5] it was 0.0443; in assay [6] it was -0.0758; in assay [7], -0.232. The composite z-score in [8] was 0.141; in [9] it was 0.886; in assay [10], 1.28; with Albumin (Bos taurus), 0.557; in assay [12], -0.0195; in assay [13], -0.0741. Moreover, the composite z-score amounted to 0.57 in [14]; 0.69 in assay [15]; 0.557 in assay [16]; 1.29 in the assay on Sam68 (KHDRBS1); 0.182 in [17]; 0.851 in [18]. In assay [2], the z-score was -1.79. For the same molecule, in assay [11], the composite Z-score is 0.378 (inactive).
Take `CC(C)CNC(=O)[C@@]1(c2ccc([N+](=O)[O-])cc2)CC(=O)N(C2CCCCC2)[C@@H]1c1ccc(CO)cc1I`: the composite z-score is 1.11 in assay [1]; -0.609 in assay [3]; 0.779 in assay [4]; 0.379 in [5]; -0.0417 in assay [6]; -0.16 in assay [7]. Also, the composite z-score in assay [8] was -0.279; in [9], 0.341; in [10] it was 0.817; with Albumin (Bos taurus) it was 0.441; in [12], -0.0598; in assay [13], -0.0761. Further, the composite z-score in [14] is 0.469; in [15], 1.86; in assay [16] it was 0.15; in the assay with Sam68 (KHDRBS1), 0.754; in [17], -0.662; in assay [18] it was 0.282. Moreover, the z-score in [2] is -2.3. Besides, the composite Z-score in assay [11] is 0.0911 (inactive).
For `CN(C)CCCNC(=O)[C@@H]1c2ccccc2C(=O)N(CC23CC4CC(CC(C4)C2)C3)[C@H]1c1ccc(CO)cc1`, the composite z-score was 1.47 in [1]; 0.832 in [3]; 0.309 in assay [4]; -0.632 in [5]; 0.0215 in assay [6]; -0.542 in assay [7]. Besides, the composite z-score is -0.403 in assay [8]; 0.858 in assay [9]; 1.65 in assay [10]; 0.821 with Albumin (Bos taurus); -0.001 in [12]; -0.0984 in assay [13]. The composite z-score in assay [14] was 0.344; in assay [15], 2.62; in assay [16], 2.1; in the assay on Sam68 (KHDRBS1), 1.3; in assay [17], 0.452; in assay [18], 1.18. Further, in [2], the z-score was -3.1. In [11], the composite Z-score is 2.01 (inactive).
For the molecule `NC(=O)NCC#Cc1ccc2c(c1)[C@]1(C(=O)N2)[C@H](C(=O)O)[C@H]2C(=O)O[C@H](c3ccccc3)[C@H](c3ccccc3)N2[C@@H]1c1ccccc1OCCO`, the composite z-score in assay [1] is 0.497; in assay [3], 0.28; in assay [4], 2.05; in assay [5], 1.01; in [6], 0.0354; in assay [7] it was -0.412. Besides, the composite z-score in assay [8] turned out to be 0.91; in assay [9] it was 1.45; in [10], 3.27; with Albumin (Bos taurus) it was 0.501; in assay [12], 0.199; in assay [13], 0.0505. Besides, the composite z-score in assay [14] is 0.372; in assay [15] it was 0.329; in assay [16] it was -0.0878; in the assay on Sam68 (KHDRBS1) it was 0.685; in assay [17], 0.915; in assay [18], 1.11. Also, the z-score in [2] amounted to 0.393. Moreover, in assay [11], the composite Z-score is 0.434 (inactive).
For `C[C@@H](OCc1ccccc1)C1NC(=O)[C@@]23C(=O)N[C@@H](Cc4ccccc4)C2[C@H](C)[C@@]2(C)O[C@H]2C3/C=C/C/C=C\CNC(=O)CNC1=O` (stereo not given in full), the composite z-score was -0.816 in [1]; 0.367 in [3]; -1.15 in assay [4]; -1.02 in [5]; -0.199 in assay [6]; -0.179 in assay [7]. Moreover, the composite z-score in assay [8] was -0.323; in assay [9], -0.143; in assay [10], -1.56; with Albumin (Bos taurus) it was 0.651; in assay [12], -0.0647; in assay [13], -0.133. Besides, the composite z-score in [14] was 0.721; in assay [15], -0.282; in [16] it was 0.234; in the assay on Sam68 (KHDRBS1) it was -1.28; in assay [17], 0.0667; in assay [18] it was -2.32. The z-score in assay [2] was -0.712. In addition, the composite Z-score in assay [11] was 0.536 (inactive).
For the molecule `C=C1C2CC3C(=C4C(CO[C@@H]4[C@H]4CCCN4S(=O)(=O)c4ccccc4[N+](=O)[O-])C4C(=O)N(C)C(=O)C34)CC2C(=O)N1C` (stereo not given in full), the composite z-score in assay [1] is -1.04; in assay [3], 0.0437; in assay [4], -0.0741; in assay [5], -0.0942; in [6], -0.152; in assay [7], -0.0769. Further, the composite z-score was 0.0473 in assay [8]; 0.231 in [9]; 0.26 in assay [10]; 0.873 in the assay with Albumin (Bos taurus); 0.0897 in assay [12]; -0.078 in assay [13]. The composite z-score in assay [14] is 0.155; in assay [15], 0.5; in assay [16] it was -0.0918; with Sam68 (KHDRBS1), -0.184; in assay [17], 0.0301; in assay [18], 0.131. Besides, the z-score in assay [2] is -0.979. Also, the composite Z-score in assay [11] is 0.79 (inactive).

These data come from PubChem BioAssay.
